# Reference: PubChem BioAssay
# Activity calls are given as the source filed them. No rule for the calls is given here.
# Assay: inhibitors of hydroxyurea-induced Chk1 phosphorylation, primary screen, imaging, HeLa, phospho-Chk1 nuclear intensity (AID 1187); also: test concentration not given here
# Details: hydroxyurea-induced phospho-Chk1 immunofluorescence imaging, higher = more signal
row,Compound,z-score
1,Cc1ccc(S[C@]2(C(=O)NCC(C)C)CC(=O)N(Cc3ccccc3)[C@@H]2c2ccc(CO)cc2)cc1,-0.141 (inactive)
2,O=C1c2ccccc2[C@](Cc2ccccc2I)(C(=O)O)[C@H](c2ccc(CO)cc2)N1Cc1ccccc1C(F)(F)F,-0.572 (inactive)
3,C=C(C)[C@@H]1CC=C(C(O)C2C=CC3C(=O)N(Cc4ccccc4)C(=O)C3N2n2cnnc2)CC1 (some centres undefined),0.265 (inactive)
4,C=CCNC(=O)[C@@H]1[C@H]2C(=O)O[C@H](c3ccccc3)[C@H](c3ccccc3)N2[C@H](c2ccccc2OCCO)[C@@]12C(=O)N(C(=O)OCCOC)c1ccc(C#CCC(C(=O)OC)C(=O)OC)cc12,0.361 (inactive)
5,CCCC[C@H]1OB(O)C[C@H]2C1=C(COc1ccccc1)C[C@H]1C(=O)N(Cc3ccccc3)C(=O)[C@H]12,0.206 (inactive)
6,CC(C)C(O)C1C=CC2C(=O)N(C)C(=O)C2N1N1CCCCC1 (centres undefined),0.171 (inactive)
7,CCN(CC)c1ccc(N2CC=CC34O[C@@H]5/C=C\CCCOC(=O)C5[C@H]3C(=O)N(CCCO)[C@@H]4C2=O)cc1 (some centres undefined),0.121 (inactive)
8,Cn1c2c(c3ccccc31)C(=O)C1NC2C=CC1(C)C(=O)OCc1ccccc1 (centres undefined),-0.512 (inactive)
9,CO[C@H]1O[C@H](CO)[C@@H](OC(=O)Nc2ccccc2-c2ccccc2)[C@H](OC(=O)Nc2ccccc2-c2ccccc2)[C@H]1OC(=O)Nc1ccccc1-c1ccccc1,0.618 (inactive)
10,O=c1cccc(-c2cccc3ccccc23)o1,-1.06 (inactive)
11,O=C(NCC(O)CO)[C@@]1(Cc2ccccc2)COC(c2ccc(OCCCO)cc2)=N1 (some centres undefined),0.238 (inactive)
12,O=C1O[C@H](c2ccccc2)[C@H](c2ccccc2)N2[C@H]1[C@@H](C(=O)NC[C@H](O)c1ccccc1)[C@]1(C(=O)Nc3ccc(C#CC4(O)CCCCCC4)cc31)[C@H]2c1ccccc1OCCO,-0.0113 (inactive)
13,CC(C)C(=C=CC[C@H](O)c1ccccc1OCCO)CCO,0.0237 (inactive)
14,COC(=O)c1c2oc(c1C(=O)OC)C(=O)N[C@H](Cc1ccccc1)Cn1nncc1C1(CCCCC1)NC(=O)N[C@H](CO)CC2,-0.939 (inactive)
